Measurements as given in PubChem BioAssay AID1508625 (Wald Lab, School of Medicine, Case Western Reserve …, 2021).

Experiment: small molecules boosting NK-mediated OVCAR3 lysis – imaging, primary NK cells, calcein-AM imaging, primary screen (AID 1508625);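 also: compound given to NK cells 16 h before adding targets at 1.5 to 1 ratio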;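 as to z-score: more negative robust z means stronger NK killing of tumor cells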
Conditions: OVCAR3 lysis by primary NK cells, at 5 µM; z-score: measured here: robust Z-score, single-point normalisation

| Compound | corrected activity, negative = more killing | z-score |
| --- | --- | --- |
| COc1ccc(-c2csc(Nc3ccc(NC(C)=O)cc3)n2)cc1OC | 1.84% | 0.823 |
| COc1ccc(OC)c(C2NC(=S)NC(C)=C2C(=O)Nc2ccccc2)c1 (configuration not stated) | -2.97% | -0.92 |
| O=C(CCn1c(SCc2ccccc2Cl)nc2cc3c(cc2c1=O)OCO3)N1CCN(c2ccccc2)CC1 | -5.52% | -1.46 |
| COc1ccc(C2NC(=O)c3c(sc4c3CCCC4)N2)cc1OC (configuration not stated) | -2.78% | -1.1 |
| Cc1c(C(=O)Nc2cccc([N+](=O)[O-])c2)sc2ncn(CC(=O)N3CCOCC3)c(=O)c12 | -2.14% | -0.779 |
| CCOc1ccc(-c2cc(=O)c3ccccc3o2)cc1 | -6.12% | -2.28 |
| COc1ccc(-c2ccc3c(N)c(C(=O)Nc4ccc(Br)cc4)sc3n2)cc1 | -3.35% | -1 |
| N#Cc1cccn1Cc1ccccc1Cl | -4.07% | -1.1 |
| COc1ccccc1N1CCN(C(=O)NC2CCCCC2)CC1 | -0.143% | -0.0428 |
| COc1cc(OC)cc(C(=O)N2CCN(C3CCC(C)CC3)CC2)c1 (configuration not stated) | -1.69% | -0.755 |
| CCN(CC)C(=O)CSc1nnc(-c2ccccc2)o1 | -4.29% | -1.86 |
| Cc1ccc(-n2c(SCC(=O)Nc3cccc(F)c3)nc3c(c2=O)SCC3)cc1 | -3.47% | -0.864 |
| CCCCN(C(=O)c1cnc2n(c1=O)CCS2)c1ccccc1 | -5.28% | -1.68 |
| COC(=O)c1ccc(C)c(NC(=O)c2ccc(C3SCC(=O)N3Cc3ccccc3)cc2)c1 (configuration not stated) | -5.82% | -2.22 |
| CC(=O)OC1CC(C)N(C(=O)c2ccccc2)c2ccc(C)cc21 (configuration not stated) | -5.57% | -1.73 |
| Cc1cccn2c(=O)c3cc(C(=O)N4CCCCCC4)sc3nc12 | -6.34% | -1.8 |
